Data as given in PubChem BioAssay AID1508602 (The Scripps Research Institute Molecular Screening Center, 2020).
Among all 650,000 compounds or so, about 6,800 (1%) were called active. The sample holds actives, similar compounds and a random draw of the others, so the mix is not that of the screen. A number with no mark means an inactive call. Rule as the data show it: active = activation above about 4.9%; inactive = the rest.

What follows are compounds tested against G-protein coupled receptor 151 (Homo sapiens) (UniProt Q8TDV0) (assay: activates the human receptor GPR151, primary screen, cell-based, PathHunter beta-arrestin, luminescence (AID 1508602;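 also: 0% = median of compound wells and 100% = cells with positive control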)). Details: PathHunter beta-arrestin GPR151 cells, at 11.2 µM, active compounds read high.
Sequence of G-protein coupled receptor 151 (Homo sapiens) (Q8TDV0 whole entry, looked up): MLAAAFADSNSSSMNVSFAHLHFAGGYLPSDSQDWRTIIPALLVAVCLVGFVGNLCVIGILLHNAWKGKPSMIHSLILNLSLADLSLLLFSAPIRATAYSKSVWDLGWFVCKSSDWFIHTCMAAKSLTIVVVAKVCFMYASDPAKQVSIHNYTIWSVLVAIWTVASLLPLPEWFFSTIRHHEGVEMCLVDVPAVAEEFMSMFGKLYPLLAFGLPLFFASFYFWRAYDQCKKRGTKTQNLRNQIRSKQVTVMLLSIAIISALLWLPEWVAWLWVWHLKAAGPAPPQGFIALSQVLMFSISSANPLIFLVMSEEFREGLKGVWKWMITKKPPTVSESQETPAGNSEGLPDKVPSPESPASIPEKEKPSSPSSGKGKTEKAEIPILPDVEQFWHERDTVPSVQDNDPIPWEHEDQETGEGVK

Compound	activation
COc1ccc(NC(=O)CSc2nc(=O)n(CCCN(C)C)c3c2CCC3)cc1OC	-0.304%
COc1ccc([N+](=O)[O-])cc1NC(=O)c1cccc(Cl)c1Cl	-1.48%
Cc1ccccc1C(=O)NCc1nc(-c2ccc(Cl)cc2)no1	6.7% (active)
FC(F)(F)c1ccc(Nc2nc(NC3CC3)c3ncn(C4CCCCC4)c3n2)cc1	0.642%
CCC1(c2ccc(Cl)cc2Cl)NC(=S)N(c2ccc(C)c(C)c2)N1 (stereo not given)	6.17% (active)
COc1cccc(C(=O)Nc2ccc3oc(-c4ccccc4)nc3c2)c1	-0.935%
CCCN1CCC(N2CCN(c3cccc(Cl)c3)CC2)CC1	-0.685%
COC(=O)c1ccccc1NC(=O)C1=CC(c2cccc(OC)c2)=NS(=O)(=O)N1C	2.65%
COc1cc(C=O)ccc1OCCOc1ccc(C=O)cc1OC	-1.4%
COc1ccc(CNC2CCCN(c3nc(C)c4ccc(C)cc4n3)CC2)cc1OC (stereo not given)	-0.801%
CC(C)Cn1c(=O)c2c(nc3n2CCCN3c2ccc(Br)cc2)n(C)c1=O	-0.288%
O=C(Cc1cccs1)N1CCCCC1c1nc2ccccc2[nH]1 (stereo not given)	0.204%
COc1cccc(NC(=O)CN(C)S(=O)(=O)c2ccc3c(c2)SCC(=O)N3)c1	5.58% (active)
COc1ccc(NS(=O)(=O)c2ccc(Cl)cc2)cc1	2.48%
COCCn1c(C)cc(C(=O)CSc2nnc3scc(-c4ccc(C)cc4)n23)c1C	1.12%
CCN1C(=O)S/C(=C/c2cccc(C(F)(F)F)c2)C1=O	1.18%
O=C(N/N=C\C=C\c1ccccc1)c1ccccn1	8.89% (active)
COC(=O)c1cnn2c1NCN(Cc1ccccc1Cl)C2	0.44%
Cc1cc2c(cc1S(=O)(=O)CCC(=O)Nc1ccccc1Cl)OCC(=O)N2	12% (active)
O=C1CCC(CCC(=O)N2CCCC2)(Cc2cccc3ccccc23)N1 (stereo not given)	0.278%
O=C(Nc1ccc2oc(-c3cccc(I)c3)nc2c1)c1cc(Br)ccc1Cl	-0.461%
COc1ccc(C(=O)N/N=C/c2ccc(O)c3ncccc23)cc1	-2.28%
COc1cccc(/C=C2\C(=O)NC(=O)N(c3ccccc3Cl)C2=O)c1	1.26%
CC1CN(c2ncnc3c2c(-c2ccccc2)cn3-c2cccc(C(F)(F)F)c2)CC(C)O1 (stereo not given)	-1.46%
COc1cccc(N2C(=O)NC(=O)/C(=C/c3ccc(OC)c(O)c3)C2=O)c1	4.48%
Cc1ccc(/C=C2/C(=O)NC(=O)N(c3ccccc3)C2=O)cc1[N+](=O)[O-]	7.87% (active)
CC(C)c1ccc(CN[C@H]2C[C@H]3C(=O)N[C@@H](COCc4ccccc4)C(=O)N3C2)cc1	5.83% (active)

Compound	activation
Cc1cc2nc(C3CCCCN3C(=O)c3cscn3)[nH]c2cc1C (stereo not given)	-0.0121%
COc1ccc(C(C)(C)C)cc1NC(=O)c1ccc2c(c1)NC(=O)C(C)S2 (stereo not given)	-1.1%
COc1ccc(C(=O)COC(=O)C(Cc2ccccc2)NC(=O)c2ccco2)cc1 (stereo not given)	6.4% (active)
O=C(NC1CCN(Cc2ccccc2)CC1)c1ccc(-c2ccccc2)s1	0.522%
CCc1nc2sc3c(c2c2nnc(SCC(=O)NCc4ccco4)n12)CCCC3	-0.144%
Cc1ccc(C)c(OCCOCCNCCN)c1C	0.982%
C[C@H]1Cc2c(COc3ccccc3)nc3c(c2CO1)CN(C(=O)Nc1cccc(C#N)c1)CC3	-0.449%
CCCOC1(C(F)(F)F)NC(=O)N(c2ccc(C(C)C)cc2)C1=O (stereo not given)	10.8% (active)
CN(Cc1ccccc1)C(=O)c1nc2ccc(-c3cn[nH]c3)cc2s1	5.86% (active)
O=C1NCCN(Cc2ccc(F)c(F)c2)C1CC(=O)N1CCCC1 (stereo not given)	-0.422%
CCOC(=O)Nc1c(C(=O)OC)[nH]c2ccc(C)cc12	-1.5%
Oc1ccc(-c2n[nH]c(=S)o2)cc1	-2.2%
CCc1nc2ccccc2c2nn(CC(=O)NCCc3ccc(OC)c(OC)c3)c(=O)n12	0.488%
CCOC(=O)c1cc2cc(-c3c(C)oc4cc(OC(C)=O)ccc4c3=O)ccc2o1	6.66% (active)
CCc1nnc(NC(=O)CSc2nc(C)cc(C)n2)s1	-1.16%
Cc1ccc(N2C(=O)CC(NCc3ccc(F)cc3)C2=O)cc1 (stereo not given)	-0.0057%
COC(=O)c1cccc(-n2nnnc2SCC(=O)Nc2nc(C(C)(C)C)cs2)c1	-0.122%
CC1CCCC(NC(=O)C2N(CCN3CCCCC3)C(=O)C3C(C(=O)Nc4cc(Cl)cc(Cl)c4)C4C=CC32O4)C1C (stereo not given)	-0.312%
CCOC(=O)N1CCc2c(sc(NC(=O)CCSc3ccccc3)c2C#N)C1	0.685%
O=C(CC1C(=O)NCCN1CCc1ccccc1)NCCCn1ncc2ccccc21 (stereo not given)	0.711%
COCCCNC(=O)c1nnc(-c2ccccc2)o1	-0.472%
Cc1ccc(OCCN2CCNCC2)cc1C	-1.28%
CCC(C)Nc1nc2c(c(=O)[nH]c(=O)n2C)n1CC(O)COC(C)C (stereo not given)	5.88% (active)
Cc1cccc2cnn(CC(=O)N3CCc4ccccc4C3)c12	-2%
CCOC(=O)CNC(=O)/C(=C\c1ccc2c(c1)OCO2)NC(=O)c1ccccc1OC	2.88%
Cc1nc(C)n(CCC(=O)N2CCN(Cc3ccccc3F)C[C@@H]2C(C)C)n1	-0.818%
O=C(NCCOc1ccccc1)c1cnc(N2CCCC2CO)s1 (stereo not given)	-3.77%

Compound	activation
O=C1CSC2=NCN(c3ccc(I)cc3)CN12	0.445%
O=c1c(Cl)c(-c2ccccc2)oc2ccccc12	-1.04%
COc1ccc(F)c(CC2(CCC(=O)N(CCO)Cc3ccccc3)CCC(=O)N2)c1 (stereo not given)	-0.346%
O=C(CSc1nc2ccccc2c(=O)n1CCCN1CCN(c2cccc(Cl)c2)CC1)N1CCCCCC1	0.298%
COc1ccc(N/C=C(/C#N)c2nc(-c3ccc(F)cc3)cs2)c(OC)c1	1.79%
COCCNC(=S)N1CCN(c2ccccc2OC)CC1	12.1% (active)
Cc1ccc(Cn2c(C)c3cnn(CC(=O)N4CCCC4)c(=O)c3c2C)cc1	-0.279%
O=C(CSc1ccc(F)cc1)Nc1ccccc1-c1nc2ccccc2s1	-0.819%
CCN1CCN(c2cc(Nc3cc(OC)c(OC)c(OC)c3)c3c4c(onc24)-c2ccccc2C3=O)CC1	-0.784%
Cc1cccnc1-c1ccc2c(c1)CC(CNC(=O)[C@@H]1CCC(=O)N1)O2 (stereo not given in full)	0.168%
NC(=O)c1ccccc1NS(=O)(=O)c1cc(C(=O)O)c(Cl)cc1Cl	1.03%
Cc1ccc(NC(=O)Cn2cc(-c3ccccc3)c(N3CCOCC3)n2)c(C)c1	4.93% (active)
CCN(CC)S(=O)(=O)c1ccc(NC(=O)c2ccc(F)cc2)cc1	-0.476%
Cn1ccnc1SCc1cc(=O)c(OC(=O)c2c(F)cccc2F)co1	3.4%
Cc1cc(C)cc(NC(=O)C(CC(C)C)NS(=O)(=O)c2ccc3c(c2)oc(=O)n3C)c1 (stereo not given)	3.86%
COc1cccc(N2CCN(c3ncnc4c3c(-c3ccccc3)cn4-c3ccccc3)CC2)c1	1.89%
CCc1ccc2[nH]c3nc(SCC#N)nnc3c2c1	-0.711%
O=C(Nc1ccc(Cl)c(-c2nc3ccccc3o2)c1)c1cc([N+](=O)[O-])ccc1Cl	0.267%
CCOC(=O)c1c(-c2ccc(C)cc2)csc1NC(=O)CNCCCO	0.601%
Cc1ccccc1-c1nc(SCC(=O)NCCc2ccccc2)c2c(=O)n(C)c(=O)n(C)c2n1	-0.395%
O=C(COc1ccc(Cl)cc1)Nc1ccc2oc(=O)ccc2c1	1.66%
O=C(O)c1c(CNC2CCCCC2)c2ccccc2n1Cc1ccc(Cl)cc1	-0.235%
NC(=O)c1ccc(Nc2nccn3c(-c4cccc(F)c4)cnc23)cc1	-0.391%
CCOc1ccc(NC(=O)CSC2=C(C#N)C(c3ccc(Cl)cc3Cl)CC(=O)N2)cc1 (stereo not given)	-1.43%
CC(C)(C)c1ccc(C(=O)NCCC(=O)NCCc2ccccc2)cc1	0.46%
CC(C)C(=O)NC(=S)Nc1ccccc1F	6.35% (active)
